This note sets out measurements from PubChem BioAssay.

A number with no mark means an inactive call. Inconclusive results are not listed. For some assays here: Potency and affinity values are given separately. Calls of active or inactive are those of the source.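 The calls were made as follows, unless noted: active = compounds that lower survival of HCT116 colon cancer cells in the luminescence readout, no numeric limit stated; inactive = the rest.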

Experiment [1] in a line: stimulators of insulin release from INS-1E, primary screen, cell-based, 5 mM glucose, NPC library (AID 1117329;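 active = compound raises insulin release from rat beta cells at 5 mM glucose, no numeric limit stated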). The settings on record: rat INS-1E insulin secretion, at 10 µM, stronger effect = higher value.
Experiment [2] in a line: growth inhibition of GSK3B-pretreated HCT116 cells – cell-based, CellTiter-Glo, 0.2 to 20 µM (AID 1117336;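 active = compounds lowering colon cancer cell viability after pretreatment blocking the GSK3B kinase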). The settings on record: HCT116 viability after GSK3B inhibitor, at 20 µM, stronger effect = higher value.
Experiment [3] is described as follows: inhibition of endothelial tube formation, primary screen, imaging, VEGF stimulated, CD31 staining, tube area, NPC library (AID 1117340;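 active = compound that reduces growth-factor-driven endothelial tube area in a mixed cell culture, no cutoff stated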). As to conditions: VEGF-stimulated ADSC/ECFC co-culture, at 10 µM, stronger effect = higher value.
Experiment [4] in a line: glucagon-like peptide 1 release enhancers, primary assay, NCI-H716 cell line, NPC library (AID 1117341;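 active = compound raises GLP1 secretion from the human gut endocrine cells, with no numeric limit stated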). As to conditions: NCI-H716 cells, at 10 µM, stronger effect = higher value.
Experiment [5] in a line: HCT116 colon cancer cell growth inhibition, primary screen, CellTiter-Glo luminescence, NPC library (AID 1117342). The settings on record: at 20 µM (top of the series). Background: Cellular ATP, detected with luciferase, serves as a proxy for viable cell number.
Experiment [6] in a line: CellTiter-Glo luminescent readout of SW480 viability loss, NPC library primary (AID 1117343;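 active = compounds that lower viability of the colon cancer cells in the luminescence readout, with no numeric limit stated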). As to conditions: CellTiter-Glo luminescence; at 20 µM (top of the series).
A short description of experiment [7]: decreased DLD-1 cellular survival, CellTiter-Glo luminescent readout, NPC compound collection, primary HTS (AID 1117346;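 active = compounds that lower survival of DLD-1 colon cancer cells in the luminescence readout, no cutoff given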). The settings on record: DLD-1 viability, CellTiter-Glo luminescence; at 20 µM (top of the series).
Experiment [8] concerns the target 6-phosphogluconate dehydrogenase, decarboxylating (Homo sapiens) (UniProt P52209). The experiment can be described thus: 6PGD enzyme inhibitors, primary screen, biochemical, human, recombinant enzyme, NADPH absorbance (AID 1159550;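 active = at least 20% inhibition of 6-phosphogluconate dehydrogenase activity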). The settings on record: recombinant 6PGD, NADPH absorbance 341 nm; at 10 µM; stronger effect = higher value.
Experiment [9] is described as follows: growth inhibition of DIPG glioma cells, dose response, cell-based, SU-DIPG-XVII, MIPE5.0, CellTiter-Glo, qHTS (AID 1347060; cut-off not given, nearly all actives have AC50 up to about 26 µM;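 as to AC50: cells exposed to compound for 48 hours before viability readout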). As to conditions: SU-DIPG-XVII viability, CellTiter-Glo ATP luminescence.
The nature of experiment [10]: growth inhibition of DIPG glioma cells, dose response, cell-based, JHH-DIPG-1, MIPE4.0, CellTiter-Glo, qHTS (AID 1347062; cut-off not given, nearly all actives have AC50 up to about 27 µM;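 as to AC50: cells exposed to compound for two days before readout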). The settings on record: JHH-DIPG-1 viability, CellTiter-Glo ATP luminescence.
Experiment [11] can be described thus: growth inhibition of DIPG glioma cells, dose response, cell-based, SU-DIPG-IV, MIPE4.0, CellTiter-Glo, qHTS (AID 1347063; cut-off not given, nearly all actives have AC50 up to about 30 µM;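 also: compound exposure lasted 48 hours before the viability readout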). As to conditions: SU-DIPG-IV viability, CellTiter-Glo ATP luminescence.
The nature of experiment [12]: modulation of C. elegans fzo-1 (AID 1259413; call rule not given here;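 also: fzo-1 mutant C. elegans worms in liquid wells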). As to conditions: C. elegans fzo-1 modulator screen, mean read-out; stronger effect = higher value.
Experiment [13] deals with Plasmodium falciparum protein kinase 6 (PK6, PF3D7_1337100) (UniProt Q8IDW1). The experiment can be described thus: PfPK6 kinase inhibitors, biochemical, TCAMS library (AID 1159586; call rule not given here). As to conditions: recombinant PfPK6, Kinase-Glo ATP depletion luminescence. Background: In Kinase-Glo more light means more ATP remaining.
Chain of Plasmodium falciparum protein kinase 6 (PK6, PF3D7_1337100) (Q8IDW1 1-305): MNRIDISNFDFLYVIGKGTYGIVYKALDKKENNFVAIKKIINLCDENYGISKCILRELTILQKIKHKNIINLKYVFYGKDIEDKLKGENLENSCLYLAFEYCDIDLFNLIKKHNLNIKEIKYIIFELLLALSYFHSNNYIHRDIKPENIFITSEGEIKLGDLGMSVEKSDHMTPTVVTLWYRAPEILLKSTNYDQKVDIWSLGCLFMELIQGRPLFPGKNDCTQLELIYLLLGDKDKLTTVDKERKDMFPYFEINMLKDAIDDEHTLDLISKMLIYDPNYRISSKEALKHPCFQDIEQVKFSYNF
Experiment [14] addresses Protein kinase 7 (PK7), Plasmodium falciparum 3D7 (PF3D7_0213400) (UniProt Q7YTF7). The experiment can be described thus: inhibition of Plasmodium PK7 catalytic activity – biochemical, TCAMS antimalarial set, Kinase-Glo luminescence (AID 1159587; call rule not given here). As to conditions: recombinant PfPK7, Kinase-Glo ATP depletion luminescence.
The target of experiment [15] is Calcium-dependent protein kinase 4 (Plasmodium falciparum (isolate 3D7)) (UniProt Q8IBS5). As to the kind of experiment: PfCDPK4 kinase inhibitors, biochemical, TCAMS library (AID 1159588; cut-off not given, nearly all actives have IC50 up to about 0.91 µM). As to conditions: recombinant PfCDPK4, Kinase-Glo ATP depletion luminescence.
Chain of Calcium-dependent protein kinase 4 (Plasmodium falciparum (isolate 3D7)) (Q8IBS5 whole entry, looked up): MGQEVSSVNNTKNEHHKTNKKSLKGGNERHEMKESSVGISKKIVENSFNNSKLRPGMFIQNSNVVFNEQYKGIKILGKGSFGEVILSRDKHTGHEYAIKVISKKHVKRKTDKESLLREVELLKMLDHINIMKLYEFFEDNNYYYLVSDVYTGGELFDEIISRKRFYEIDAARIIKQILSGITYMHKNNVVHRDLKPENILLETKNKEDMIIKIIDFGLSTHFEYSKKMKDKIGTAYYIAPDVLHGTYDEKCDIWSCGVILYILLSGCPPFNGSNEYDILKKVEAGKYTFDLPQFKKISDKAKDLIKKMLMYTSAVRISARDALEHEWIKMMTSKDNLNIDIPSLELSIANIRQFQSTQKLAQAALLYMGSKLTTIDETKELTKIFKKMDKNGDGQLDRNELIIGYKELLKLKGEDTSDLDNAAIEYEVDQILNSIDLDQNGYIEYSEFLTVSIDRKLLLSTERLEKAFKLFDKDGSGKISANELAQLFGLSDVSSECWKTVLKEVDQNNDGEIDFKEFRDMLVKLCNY
Experiment [16] in a line: growth inhibition of DIPG glioma cells, dose response, cell-based, SU-DIPG-XIII, MIPE4.0, CellTiter-Glo, qHTS (AID 1347061; cut-off not given, nearly all actives have AC50 up to about 37 µM;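 also: cells exposed to compound for 48 hours before readout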). As to conditions: SU-DIPG-XIII viability, CellTiter-Glo ATP luminescence.
A short description of experiment [17]: growth inhibition of DIPG glioma cells, dose response, cell-based, SU-DIPG-XIII, MIPE5.0, CellTiter-Glo, qHTS (AID 1347064; cut-off not given, nearly all actives have AC50 up to about 23 µM;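 as to AC50: cells exposed to compound for 48 hours before the viability read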). As to conditions: SU-DIPG-XIII viability, CellTiter-Glo ATP luminescence.
For experiment [18], the target named is Calcium-dependent protein kinase 1 (Plasmodium falciparum (isolate 3D7)) (UniProt P62344). As to the kind of experiment: PfCDPK1 kinase inhibitors, biochemical, TCAMS library (AID 1159585; cut-off not given, nearly all actives have IC50 up to about 0.98 µM;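 also: inhibitors leave more ATP so luminescence rises with inhibition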). As to conditions: recombinant PfCDPK1, Kinase-Glo ATP depletion luminescence.
Chain of Calcium-dependent protein kinase 1 (Plasmodium falciparum (isolate 3D7)) (P62344 whole entry, looked up): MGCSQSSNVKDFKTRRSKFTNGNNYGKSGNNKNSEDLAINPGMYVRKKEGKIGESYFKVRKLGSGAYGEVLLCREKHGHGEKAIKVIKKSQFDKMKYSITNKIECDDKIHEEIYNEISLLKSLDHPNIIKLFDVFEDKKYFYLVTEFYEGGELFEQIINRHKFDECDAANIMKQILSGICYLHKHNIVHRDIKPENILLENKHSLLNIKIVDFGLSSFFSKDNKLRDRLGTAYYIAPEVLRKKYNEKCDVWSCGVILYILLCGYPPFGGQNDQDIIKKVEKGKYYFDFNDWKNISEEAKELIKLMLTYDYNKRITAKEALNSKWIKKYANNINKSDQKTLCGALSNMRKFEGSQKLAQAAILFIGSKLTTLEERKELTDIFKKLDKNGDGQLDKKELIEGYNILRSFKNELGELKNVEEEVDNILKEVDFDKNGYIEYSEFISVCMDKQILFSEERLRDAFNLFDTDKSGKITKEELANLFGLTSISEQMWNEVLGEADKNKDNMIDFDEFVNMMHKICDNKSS
Experiment [19] concerns Aerobactin synthetase IucA (Klebsiella pneumoniae). The experiment can be described thus: IucA aerobactin synthetase inhibitors, biochemical, Tocris library, absorbance (AID 1345561; call rule not given here;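 also: 100% = enzyme without compound and 0% = no enzyme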). The settings on record: purified IucA enzyme assay, absorbance (OD) read-out; stronger effect = lower value;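 tested at 8 µM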.

Chain of 6-phosphogluconate dehydrogenase, decarboxylating (Homo sapiens) (P52209 whole entry, looked up): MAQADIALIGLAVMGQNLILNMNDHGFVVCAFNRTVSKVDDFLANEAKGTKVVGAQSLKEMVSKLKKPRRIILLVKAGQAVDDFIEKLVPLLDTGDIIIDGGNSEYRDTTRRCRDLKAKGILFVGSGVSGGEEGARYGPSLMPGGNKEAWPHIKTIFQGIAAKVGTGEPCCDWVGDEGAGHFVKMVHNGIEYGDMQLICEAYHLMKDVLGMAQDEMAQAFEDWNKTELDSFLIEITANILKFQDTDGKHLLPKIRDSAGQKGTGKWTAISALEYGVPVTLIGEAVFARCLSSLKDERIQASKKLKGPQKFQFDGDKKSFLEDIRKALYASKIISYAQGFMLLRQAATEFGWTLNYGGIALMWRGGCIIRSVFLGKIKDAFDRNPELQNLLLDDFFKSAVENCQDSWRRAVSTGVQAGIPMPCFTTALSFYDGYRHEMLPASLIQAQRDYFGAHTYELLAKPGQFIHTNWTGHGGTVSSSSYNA
Chain of Protein kinase 7 (PK7), Plasmodium falciparum 3D7 (PF3D7_0213400) (Q7YTF7 1-343): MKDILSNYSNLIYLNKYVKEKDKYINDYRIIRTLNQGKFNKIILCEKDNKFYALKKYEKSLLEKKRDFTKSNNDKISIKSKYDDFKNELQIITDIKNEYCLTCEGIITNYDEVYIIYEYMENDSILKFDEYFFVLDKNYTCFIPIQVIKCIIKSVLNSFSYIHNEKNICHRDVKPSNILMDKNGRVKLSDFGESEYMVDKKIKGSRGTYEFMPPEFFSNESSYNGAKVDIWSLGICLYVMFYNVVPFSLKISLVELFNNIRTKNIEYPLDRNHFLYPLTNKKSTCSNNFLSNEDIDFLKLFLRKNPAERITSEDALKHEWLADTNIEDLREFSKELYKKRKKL

By inhibition is commonly meant the change of the read-out against control, counted positive when it falls. As usually defined, the AC50 is the concentration at which the activity in the assay is half-maximal. As to `CC(=O)O[C@]1(C(C)=O)CC[C@H]2[C@@H]3C=C(Cl)C4=CC(=O)[C@@H]5C[C@@H]5[C@]4(C)[C@H]3CC[C@@]21C`, the insulin secretion stimulation in experiment [1] is -1.4%. Moreover, the viability decrease in [2] was 16%. Besides, the tube area decrease in experiment [3] was 10.1%. In addition, in experiment [4], the GLP1 secretion stimulation is 1.2%. Also, in [5], the inhibition of viability is 29.2%. In addition, the viability decrease (inhibition) in experiment [6] is 48.9%; in experiment [7], -4.3%. Also, the inhibition in [8] was -7.53%. For the same compound, the figures for the AC50 in experiment [9], in experiment [10] and in experiment [11] were 23.5 µM (active), 23.5 µM (active) and 9.35 µM (active), respectively.

For the compound `Cc1[nH]cnc1CN1CCc2c(c3ccccc3n2C)C1=O`, the insulin secretion stimulation in [1] was 0.5%. The viability decrease in [2] was 10.2%. Further, the tube area decrease in [3] is 19.5%. The GLP1 secretion stimulation in experiment [4] was 5.1%. Further, the inhibition of viability in experiment [5] was -1.8%. Also, the viability decrease (inhibition) was 42.2% in experiment [6] and 23.8% in experiment [7]. The mean signal in experiment [12] is 241.

For `COc1cc2c(Nc3ccc(Br)cc3F)ncnc2cc1OCC1CCN(C)CC1`, the insulin secretion stimulation in [1] is 2.4%. For the same compound, in experiment [2], the viability decrease is -7.7%. Moreover, the tube area decrease in [3] is -0.5%. Moreover, in [4], the GLP1 secretion stimulation is 1.5%. In addition, the inhibition of viability in experiment [5] was -16%. The viability decrease (inhibition) in [6] was -11.4%; in experiment [7] it was -10.1%. For the same compound, the outcome in experiment [13], in [14] and in experiment [15] was inactive. Also, the AC50 in experiment [9] was 6.61 µM (active); in [16], 3.72 µM (active); in [10], 16.6 µM (active); in [17], 18.6 µM (active).

On to `O=c1[nH]c(=O)n([C@H]2C[C@H](O)[C@@H](CO)O2)cc1F`, for which the insulin secretion stimulation in [1] is -1.2%. The viability decrease in [2] is 94.2% (active). Moreover, the tube area decrease in [3] was 87.8% (active). Also, the GLP1 secretion stimulation in experiment [4] is 2.8%. In addition, the inhibition of viability in experiment [5] is 102% (active). Moreover, the results for the viability decrease (inhibition) in experiment [6] and in experiment [7] were 93.2% (active) and 69.5% (active), respectively. In [8], the inhibition was -7.05%. For the same compound, the results for the AC50 in [16] and in [10] were 13.2 µM (active) and 1.48 µM (active), respectively.

Take `NC(=O)c1ncn([C@@H]2O[C@H](CO)[C@@H](O)[C@H]2O)c1O`: the insulin secretion stimulation in experiment [1] was -2.6%. Also, the viability decrease in [2] was -1.75%. In addition, in [3], the tube area decrease was 3.8%. For the same compound, the GLP1 secretion stimulation in experiment [4] is 2.6%. In experiment [5], the inhibition of viability was -13.1%. The viability decrease (inhibition) in [6] was 2.7%; in [7], 4.7%. Moreover, in [8], the inhibition was 1.32%. The compound was called inactive in experiment [9], in experiment [16] and in experiment [17].

As for `CCN1CC(CCN2CCOCC2)C(c2ccccc2)(c2ccccc2)C1=O` (stereo not drawn), the insulin secretion stimulation in [1] was 0.3%. In [2], the viability decrease was 11.2%. In addition, the tube area decrease in experiment [3] was -7%. The GLP1 secretion stimulation in [4] is 3.1%. The inhibition of viability in experiment [5] was 17%. For the same compound, the viability decrease (inhibition) in [6] is 13.5%; in experiment [7], 4.2%. The mean signal in experiment [12] is 250.

Turning to `CC1=C(C(=O)O)N2C(=O)[C@@H](NC(=O)[C@H](N)C3=CCC=CC3)[C@H]2SC1`, the insulin secretion stimulation in [1] was 0.35%. In addition, in [2], the viability decrease is 47.6%. Also, in experiment [3], the tube area decrease is 0.9%. The GLP1 secretion stimulation in [4] is 1.6%. In addition, in [5], the inhibition of viability was 44%. Further, the viability decrease (inhibition) in experiment [6] is 34.9%; in [7], 16.5%. Further, the inhibition in experiment [8] is 12.9%. Besides, the compound was classed as inactive in experiment [10].

A word on the remaining activity: it is the activity still measured, relative to the control. On to `CCCCCCCC/C=C\CCCCCCCC(=O)NCc1ccc(O)c(OC)c1`, for which the insulin secretion stimulation in [1] was 3.15%. Besides, the viability decrease in experiment [2] was 26.6%. Besides, the tube area decrease in experiment [3] was 17.4%. Also, the GLP1 secretion stimulation in experiment [4] was 6.2%. In addition, the inhibition of viability in experiment [5] was 65.7% (active). Further, the viability decrease (inhibition) was 47.5% in [6] and 53.1% (active) in experiment [7]. For the same compound, the outcome in experiment [18], in experiment [13], in experiment [14] and in [15] was inactive. In addition, the remaining activity in experiment [19] is 100%.
